In PubChem BioAssay (NCATS):
Records with an inconclusive call do not appear. The source made the active and inactive calls. Unless noted, calls follow the shape of the dose curve; as a rule, active = well fitted curve in the direction sought with a large enough effect; inconclusive = small, poorly fitted or top-dose-only effect, or another doubt; inactive = no such curve, though single readings can be large; an effect the other way counts as inactive or inconclusive.

Experiments:
[1] = target: Endonuclease 4 (Escherichia coli (strain K12)) (UniProt P0A6C1); assay: Counterscreen for APE1 Inhibitors: qHTS Validation Assay for Inhibitors of Endonuclease IV (AID 1708); also: % is scaled to controls: 0 for no effect and ±100 for the full control effect
Method in brief: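 E. coli EndoIV at 2 nM final, preincubated 15 min at room temperature with compound, then 50 nM TAMRA/BHQ-2 THF abasic-site duplex added. Buffer: 50 mM Tris-HCl pH 7.5, 50 mM NaCl, 2 mM MgCl2, 1 mM DTT, 0.01% Tween-20. Kinetic fluorescence increase, third minus first read.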

[2] = qHTS for differential inhibitors of proliferation of Plasmodium falciparum line 7G8 (AID 1815);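 also: potency is read from the fitted curve at half-maximal effect; parasite growth measured after three days of incubation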
[3] = qHTS for differential inhibitors of proliferation of Plasmodium falciparum line GB4 (AID 1816); settings: Potency: Plasmodium falciparum GB4 proliferation inhibition;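 also: potency is read from the fitted curve at half-maximal effect; parasite growth measured after 72 h incubation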
[4] = qHTS for differential inhibitors of proliferation of Plasmodium falciparum line 3D7 (AID 1876); also: potency is read from the fitted curve at half-maximal effect
[5] = qHTS for differential inhibitors of proliferation of Plasmodium falciparum line D10 (AID 1877);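 also: potency is read from the fitted curve at half-maximal effect; parasites grown with compound for 72 h before DNA staining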
[6] = qHTS for differential inhibitors of proliferation of Plasmodium falciparum line W2 (AID 1883); settings: Potency: Plasmodium falciparum W2 proliferation inhibition;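 also: potency is read from the fitted curve at half-maximal effect; parasites grown with compound for 72 h before lysis and staining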
[7] = qHTS for differential inhibitors of proliferation of Plasmodium falciparum line HB3 (AID 1886); settings: Potency: Plasmodium falciparum HB3 proliferation inhibition;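 also: potency is read from the fitted curve at half-maximal effect; parasites grown with compound for 72 h before SYBR Green readout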
[8] = target: Ferritin light chain (Equus caballus) (UniProt P02791); assay: qHTS Validation Assay for Identification of Novel General Anesthetics (AID 2323); also: series mostly up to about 77 µM; % is scaled to controls: 0 for no effect and ±100 for the full control effect
Method in brief: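 Horse-spleen apoferritin (10 uM) in PBS with 50% saturated 1-aminoanthracene; compounds pin-transferred, 10 min at room temperature. Fluorescence read at 380/535 nm, normalized to free 1-AMA and 1-AMA/apoferritin values; four-parameter Hill fit.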

[9] = target: ATP-dependent DNA helicase Q1 (Homo sapiens) (UniProt P46063); assay: qHTS Validation Assay for Inhibitors of RecQ-Like Dna Helicase 1 (RECQ1) (AID 2353);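 also: plate controls were DMSO vehicle for no effect and enzyme-free control for full effect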
Method in brief: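 50 nM RECQ1T1 preincubated 15 min with compound in Tris pH 8.0 buffer with MgCl2, DTT, Tween-20 and 2.5 ug/ml poly(dI-dC); started with 200 nM TAMRA/BHQ-2 forked duplex and 2 mM ATP. Unwinding read as fluorescence (525/598 nm), two reads 2 h apart.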

[10] = Quantitative high throughput screen for delayed death inhibitors of the malarial parasite plastid, 96 hour incubation (AID 488745); also: potency is read from the fitted curve at half-maximal effect; nearly all actives have a fitted effect of over 70% in size
Method in brief: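 Luciferase-expressing P. falciparum in erythrocytes (2% hematocrit, 0.1% parasitemia) incubated with compound for 96 h at 37 C, 5% CO2, in RPMI 1640 with 0.5% Albumax. Growth inhibition read as decreased luminescence.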

[11] = Quantitative high throughput screen for delayed death inhibitors of the malarial parasite plastid, 48 hour incubation (AID 488752); also: potency is read from the fitted curve at half-maximal effect; nearly all actives have a fitted effect of over 65% in size
Method in brief: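 Erythrocytes infected with firefly luciferase-expressing P. falciparum (2% hematocrit, 0.1% parasitemia) cultured with compound for 48 h at 37 C, 5% CO2, in RPMI 1640/0.5% Albumax. Growth inhibition read as loss of luminescence.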

[12] = target: M-phase phosphoprotein 8 (Homo sapiens) (UniProt Q99549); assay: qHTS Validation Assay for Inhibitors for MPP8 Chromodomain Interactions with Methylated Histone Tails (AID 488949); also: top concentration of the series differs between compounds; % is scaled to controls: 0 for no effect and ±100 for the full control effect; nearly all actives have a fitted effect of over 55% in size
Method in brief: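 MPP8 (50 nM) was pre-bound to 50 nM biotinylated H3(1-18)K9me3 peptide in PBS pH 7.4 with 0.01% Tween-20. Compounds were then added for 30 min at room temperature, and complex disruption was read by AlphaScreen with streptavidin donor and nickel-chelate acceptor beads.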

[13] = target: Transient receptor potential cation channel subfamily V member 1 (Homo sapiens) (UniProt Q8NER1); assay: HTS Assay for Compounds that Act as Enhancers of the Vanilloid Receptor 1 (AID 488979); also: 0% is about no effect
Method in brief: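 TRPV1 cells loaded with Fluo-8 calcium dye; compound added and Ca2+ signal (ex 480/em 520 nm) followed 3 min, then capsaicin at EC20 added and read 2 more min to detect enhancement.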

[14] = target: Thyrotropin receptor (Homo sapiens) (UniProt P16473); assay: qHTS Assay for Antagonists of the Thyroid Stimulating Hormone Receptor (AID 488980); also: series mostly up to about 58 µM; 0% is about no effect
Method in brief: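 TSHR-transfected HEK293 cells (2000/well) in HEPES-buffered HBSS with 70 uM RO 20-1724 were stimulated with 4 nM TSH (EC80, final) in the presence of compound. cAMP was measured by HTRF competition after lysis and 30 min at RT.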

[15] = target: Thyrotropin-releasing hormone receptor (Homo sapiens) (UniProt P34981); assay: qHTS for Small Molecule Agonists and Allosteric Enhancers of Human TRH Receptor: Validation Screen for Agonists (AID 493127;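 active = calcium activation more than 3 SD above the typical response in the agonist read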; also: 0% is about no effect); settings: TRH receptor agonist cell assay; at 2 µM; hits give high values
Method in brief: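 TRHR cells loaded with fluo-8 calcium dye; FDSS kinetic fluorescence (Ex 480/Em 530) read at 1 s/cycle after 23 nL compound addition. Agonist-mode calcium response recorded before the 10 nM TRH (EC20) addition.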

[16] = Validation screen for small molecules that induce DNA re-replication in SW480 colon adenocarcinoma cells (AID 504364); also: 0% is about no effect
Method in brief: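 SW480 cells (250/well) exposed 48 h at 37 C, 5% CO2, then Hoechst-stained 40 min. Nuclear DNA content imaged by fluorescence scanning (405 nm excitation, 500-530 nm emission); re-replication scored as increased nuclei with elevated intensity.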

[17] = target: DNA dC->dU-editing enzyme APOBEC-3G (Homo sapiens) (UniProt Q9HC16); assay: qHTS for inhibitors of Vif-A3G interactions: Validation (AID 588379); also: 0% is about no effect
Method in brief: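 HeLa cells stably expressing Vif and A3G-eYFP, 700 cells/well, incubated overnight at 37 deg C, then exposed to compound overnight at 37 deg C. Inhibition of Vif-mediated degradation read as increased yellow fluorescence (Ex 488/Em 500-530) by laser-scanning cytometry.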

[18] = target: Voltage-gated inwardly rectifying potassium channel KCNH2 (Homo sapiens) (UniProt Q12809); assay: qHTS Assay for Small Molecule Inhibitors of the Human hERG Channel Activity (AID 588834);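 also: top concentration of the series differs between compounds; % is scaled to controls: 0 for no effect and ±100 for the full control effect; lower thallium flux fluorescence means stronger hERG block; nearly all actives have a fitted effect of over 50% in size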
Method in brief: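 U2OS cells BacMam-transduced with hERG, 2000 cells/well, compound ~10 min at 37 °C before stimulation buffer. FluxOR thallium flux fluorescence read kinetically on FDSS; decrease indicates block; AC50 from Hill fits.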

[19] = test system: Zika virus NS2B-NS3 protease; assay: Primary screen GU AMC qHTS for Zika virus inhibitors (AID 1347154);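 also: 0% = no-inhibitor control and -100% = no-enzyme control; nearly all actives have a fitted effect of over 70% in size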
Method in brief: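 Unlinked Zika NS2B hydrophilic domain–NS3 protease complex at 25 nM in 10 mM Tris-HCl pH 8.0, 0.01% Tween 20, with an AMC peptide substrate. Fluorescence change (340/450 nm) over 15 min at room temperature, normalized to controls, fitted to 4-parameter Hill.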

[20] = Primary qHTS for small molecule stabilizers of the endoplasmic reticulum resident proteome: Secreted ER Calcium Modulated Protein (SERCaMP) assay (AID 1508630); also: % is scaled to controls: 0 for no effect and ±100 for the full control effect
Method in brief: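 GLuc-SERCaMP-expressing SH-SY5Y cells, pretreated 16 h with compound, are challenged with thapsigargin to empty ER calcium stores; after 4 h, coelenterazine is added directly to the medium and luminescence is imaged.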

Chain of Transient receptor potential cation channel subfamily V member 1 (Homo sapiens) (Q8NER1 whole entry, looked up): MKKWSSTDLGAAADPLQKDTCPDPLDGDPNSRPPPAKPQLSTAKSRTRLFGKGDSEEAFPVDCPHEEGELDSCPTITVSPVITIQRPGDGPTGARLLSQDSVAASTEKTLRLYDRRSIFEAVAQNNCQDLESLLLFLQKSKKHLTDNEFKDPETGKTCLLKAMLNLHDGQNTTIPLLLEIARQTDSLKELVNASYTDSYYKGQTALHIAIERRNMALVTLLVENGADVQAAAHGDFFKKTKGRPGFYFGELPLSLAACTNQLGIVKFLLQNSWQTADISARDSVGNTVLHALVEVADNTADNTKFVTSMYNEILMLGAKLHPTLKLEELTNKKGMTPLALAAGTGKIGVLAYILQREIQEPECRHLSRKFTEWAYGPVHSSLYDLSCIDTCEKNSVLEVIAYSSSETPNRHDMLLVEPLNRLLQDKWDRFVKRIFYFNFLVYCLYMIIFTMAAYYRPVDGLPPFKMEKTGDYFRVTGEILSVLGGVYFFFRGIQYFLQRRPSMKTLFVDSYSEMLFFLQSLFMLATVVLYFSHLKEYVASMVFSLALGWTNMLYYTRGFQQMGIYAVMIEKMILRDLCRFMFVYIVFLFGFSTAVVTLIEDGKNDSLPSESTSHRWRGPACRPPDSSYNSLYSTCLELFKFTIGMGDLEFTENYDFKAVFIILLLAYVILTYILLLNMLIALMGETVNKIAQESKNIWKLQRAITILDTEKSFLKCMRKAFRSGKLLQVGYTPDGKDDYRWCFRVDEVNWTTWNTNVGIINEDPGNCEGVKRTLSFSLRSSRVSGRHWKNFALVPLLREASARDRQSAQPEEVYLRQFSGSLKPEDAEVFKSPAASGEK
Chain of Voltage-gated inwardly rectifying potassium channel KCNH2 (Homo sapiens) (Q12809 whole entry, looked up): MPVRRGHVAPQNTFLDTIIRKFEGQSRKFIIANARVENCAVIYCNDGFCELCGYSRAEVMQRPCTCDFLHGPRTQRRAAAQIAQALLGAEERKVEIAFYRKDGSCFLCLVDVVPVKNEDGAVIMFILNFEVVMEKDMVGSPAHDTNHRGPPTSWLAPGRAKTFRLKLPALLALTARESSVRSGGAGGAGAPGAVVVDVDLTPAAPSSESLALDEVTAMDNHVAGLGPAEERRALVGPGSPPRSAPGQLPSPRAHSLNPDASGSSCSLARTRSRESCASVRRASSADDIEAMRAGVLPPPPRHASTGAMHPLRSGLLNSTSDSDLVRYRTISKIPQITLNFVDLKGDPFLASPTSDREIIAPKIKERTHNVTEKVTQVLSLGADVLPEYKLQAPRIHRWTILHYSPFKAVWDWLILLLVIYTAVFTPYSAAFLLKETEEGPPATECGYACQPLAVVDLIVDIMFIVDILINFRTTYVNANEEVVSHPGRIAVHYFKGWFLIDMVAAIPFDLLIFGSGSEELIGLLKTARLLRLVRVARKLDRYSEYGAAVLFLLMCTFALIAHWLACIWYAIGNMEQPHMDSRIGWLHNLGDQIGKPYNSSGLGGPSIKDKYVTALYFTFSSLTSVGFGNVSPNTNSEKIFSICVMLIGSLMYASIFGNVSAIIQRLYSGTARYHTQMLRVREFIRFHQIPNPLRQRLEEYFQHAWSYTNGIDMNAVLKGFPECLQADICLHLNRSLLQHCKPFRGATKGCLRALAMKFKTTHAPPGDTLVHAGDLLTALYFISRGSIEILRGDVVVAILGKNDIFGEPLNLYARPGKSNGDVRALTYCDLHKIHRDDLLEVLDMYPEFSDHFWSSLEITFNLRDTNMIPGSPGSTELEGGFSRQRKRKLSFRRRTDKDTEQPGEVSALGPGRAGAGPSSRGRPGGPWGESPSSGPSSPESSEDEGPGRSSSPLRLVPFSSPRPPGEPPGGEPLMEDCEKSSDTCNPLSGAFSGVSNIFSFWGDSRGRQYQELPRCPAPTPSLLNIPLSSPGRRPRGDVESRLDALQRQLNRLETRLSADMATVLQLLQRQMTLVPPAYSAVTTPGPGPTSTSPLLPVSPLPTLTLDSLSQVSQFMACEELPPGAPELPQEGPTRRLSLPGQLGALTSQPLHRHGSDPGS
Chain of DNA dC->dU-editing enzyme APOBEC-3G (Homo sapiens) (Q9HC16 whole entry, looked up): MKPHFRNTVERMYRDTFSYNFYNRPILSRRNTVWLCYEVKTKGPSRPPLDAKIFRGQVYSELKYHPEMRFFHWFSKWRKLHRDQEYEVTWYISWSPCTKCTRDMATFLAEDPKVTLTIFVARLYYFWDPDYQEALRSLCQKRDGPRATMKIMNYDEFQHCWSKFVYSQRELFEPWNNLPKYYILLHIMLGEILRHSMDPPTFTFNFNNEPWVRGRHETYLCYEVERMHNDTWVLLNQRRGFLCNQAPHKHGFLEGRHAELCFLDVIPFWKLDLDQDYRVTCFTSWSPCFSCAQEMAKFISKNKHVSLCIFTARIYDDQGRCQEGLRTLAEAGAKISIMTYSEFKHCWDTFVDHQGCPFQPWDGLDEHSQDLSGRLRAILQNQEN
Chain of ATP-dependent DNA helicase Q1 (Homo sapiens) (P46063 whole entry, looked up): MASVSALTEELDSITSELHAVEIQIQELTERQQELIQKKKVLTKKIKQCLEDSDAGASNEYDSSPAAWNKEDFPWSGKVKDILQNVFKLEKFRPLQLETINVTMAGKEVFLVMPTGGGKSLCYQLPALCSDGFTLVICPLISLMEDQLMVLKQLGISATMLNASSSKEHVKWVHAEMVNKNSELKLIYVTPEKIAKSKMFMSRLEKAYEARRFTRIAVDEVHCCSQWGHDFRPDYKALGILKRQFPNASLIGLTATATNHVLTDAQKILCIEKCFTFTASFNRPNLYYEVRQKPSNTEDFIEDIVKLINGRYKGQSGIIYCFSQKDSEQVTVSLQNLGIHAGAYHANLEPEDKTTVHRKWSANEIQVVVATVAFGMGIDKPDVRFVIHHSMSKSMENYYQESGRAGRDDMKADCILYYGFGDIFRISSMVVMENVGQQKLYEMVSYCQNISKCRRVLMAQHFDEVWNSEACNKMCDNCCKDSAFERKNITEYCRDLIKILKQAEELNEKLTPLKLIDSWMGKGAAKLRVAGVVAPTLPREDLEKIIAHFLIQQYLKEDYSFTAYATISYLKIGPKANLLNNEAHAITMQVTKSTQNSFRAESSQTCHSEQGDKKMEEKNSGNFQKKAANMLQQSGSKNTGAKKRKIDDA
Chain of M-phase phosphoprotein 8 (Homo sapiens) (Q99549 whole entry, looked up): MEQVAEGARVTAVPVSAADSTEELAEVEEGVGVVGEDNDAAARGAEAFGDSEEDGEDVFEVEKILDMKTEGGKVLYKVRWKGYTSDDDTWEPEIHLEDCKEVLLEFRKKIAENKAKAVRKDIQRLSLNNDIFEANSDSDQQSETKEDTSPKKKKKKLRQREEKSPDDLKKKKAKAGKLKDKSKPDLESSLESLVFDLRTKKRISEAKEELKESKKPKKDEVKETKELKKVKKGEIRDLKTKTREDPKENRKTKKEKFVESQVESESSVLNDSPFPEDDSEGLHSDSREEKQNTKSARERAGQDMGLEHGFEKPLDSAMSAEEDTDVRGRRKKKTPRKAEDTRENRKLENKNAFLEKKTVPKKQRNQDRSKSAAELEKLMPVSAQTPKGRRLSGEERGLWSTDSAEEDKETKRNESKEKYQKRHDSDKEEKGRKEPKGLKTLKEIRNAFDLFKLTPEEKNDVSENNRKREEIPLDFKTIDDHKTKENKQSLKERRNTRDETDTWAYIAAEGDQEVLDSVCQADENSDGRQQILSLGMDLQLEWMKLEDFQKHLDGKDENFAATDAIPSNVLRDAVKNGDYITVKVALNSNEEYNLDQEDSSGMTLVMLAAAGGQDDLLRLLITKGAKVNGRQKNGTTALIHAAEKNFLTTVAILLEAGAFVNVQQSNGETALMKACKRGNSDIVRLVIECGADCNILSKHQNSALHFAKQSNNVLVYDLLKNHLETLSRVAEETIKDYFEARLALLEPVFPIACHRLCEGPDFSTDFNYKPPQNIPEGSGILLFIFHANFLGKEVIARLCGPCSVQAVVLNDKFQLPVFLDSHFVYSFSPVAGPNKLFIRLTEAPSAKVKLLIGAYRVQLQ
Chain of Thyrotropin-releasing hormone receptor (Homo sapiens) (P34981 whole entry, looked up): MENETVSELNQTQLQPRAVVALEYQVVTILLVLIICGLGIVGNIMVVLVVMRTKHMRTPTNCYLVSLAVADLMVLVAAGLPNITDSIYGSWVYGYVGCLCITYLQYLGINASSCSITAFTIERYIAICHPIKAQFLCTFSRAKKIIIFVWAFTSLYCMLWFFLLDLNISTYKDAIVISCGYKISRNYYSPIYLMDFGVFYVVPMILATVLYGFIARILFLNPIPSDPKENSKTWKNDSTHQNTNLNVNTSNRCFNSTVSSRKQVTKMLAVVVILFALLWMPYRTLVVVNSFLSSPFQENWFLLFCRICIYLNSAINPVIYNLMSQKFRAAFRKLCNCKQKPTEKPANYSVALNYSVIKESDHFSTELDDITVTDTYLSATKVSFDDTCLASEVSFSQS
Chain of Thyrotropin receptor (Homo sapiens) (P16473 whole entry, looked up): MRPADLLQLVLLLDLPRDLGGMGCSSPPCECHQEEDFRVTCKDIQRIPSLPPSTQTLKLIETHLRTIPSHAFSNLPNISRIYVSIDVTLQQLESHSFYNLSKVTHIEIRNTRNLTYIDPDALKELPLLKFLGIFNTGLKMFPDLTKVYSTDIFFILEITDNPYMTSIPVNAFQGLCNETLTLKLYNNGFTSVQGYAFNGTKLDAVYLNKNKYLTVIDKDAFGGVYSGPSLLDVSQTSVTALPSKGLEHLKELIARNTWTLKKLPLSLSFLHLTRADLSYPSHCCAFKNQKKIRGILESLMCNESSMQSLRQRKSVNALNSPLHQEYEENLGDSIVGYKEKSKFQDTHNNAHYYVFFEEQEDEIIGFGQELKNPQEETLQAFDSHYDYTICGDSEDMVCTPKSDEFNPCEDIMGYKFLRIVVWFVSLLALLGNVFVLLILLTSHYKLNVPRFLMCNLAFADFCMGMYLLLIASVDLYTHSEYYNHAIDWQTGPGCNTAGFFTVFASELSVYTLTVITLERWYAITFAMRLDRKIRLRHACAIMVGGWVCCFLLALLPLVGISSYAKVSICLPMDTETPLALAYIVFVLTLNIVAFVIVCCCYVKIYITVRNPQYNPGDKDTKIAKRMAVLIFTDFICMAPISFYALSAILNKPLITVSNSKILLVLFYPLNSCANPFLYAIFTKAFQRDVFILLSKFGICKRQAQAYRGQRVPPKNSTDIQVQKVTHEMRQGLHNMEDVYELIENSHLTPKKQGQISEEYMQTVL

COC(=O)c1c(-c2cc(OC)c(OC)c(OC)c2)c2ccnc(OCc3ncccn3)c2c(=O)n1Cc1ccnc(C)c1
inactive: Potency [1] | outcome [8] | Potency [9] | Potency [12] | outcome [13] | outcome [14] | activation [15] 0.438% | outcome [16] | Potency [17] | Potency [18] | Potency [19] | Potency [20]
active: Potency [2] 3.98 µM | Potency [3] 4.47 µM | Potency [4] 2 µM | Potency [5] 4.47 µM | Potency [6] 2.51 µM | Potency [7] 2.82 µM | Potency [10] 5.86 µM | Potency [11] 9.28 µM
